From PubChem BioAssay (Tox21)
Where “and” joins values, the source holds several entries; their conditions need not be identical. Identical values can stand only once. Inconclusive results are not listed. Where a structure was tested more than once in an assay, its records may differ in their call. Calls of active or inactive are those of the source. Unless noted, calls come from the whole dose curve; as a rule, active = well fitted curve in the direction sought with a large enough effect in the repeat runs; inconclusive = weak or mixed curves; inactive = no such curve, though single readings can be large; an effect the other way counts as inactive or inconclusive.

Columns and labels:
[1] = qHTS assay to identify small molecule antagonists of the vitamin D receptor (VDR) signaling pathway - cell viability counter screen (AID 743225); note: nearly all actives have a fitted effect of over 50% in size
How it was run: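 In this counter screen, VDR-bla HEK 293T cells receive test compound plus 3 nM final calcitriol for 16 h at 37C. Room-temperature steps of 2 h with the beta-lactamase substrate, then 30 min with CellTiter-Glo, precede the luminescence read.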

[2] = qHTS assay to identify small molecule agonists of the NFkB signaling pathway (AID 1159509; active = well fitted curve in the direction sought with a large enough effect in the signal ratio in the repeat runs, not every such curve was filed as active; the % refers to the signal ratio; note: series mostly up to about 61 µM)
How it was run: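 After overnight attachment, reporter cells received test compounds, DMSO or positive controls and were incubated 5 hr at 37 C. FRET substrate was then added for 1.5 hr at room temperature before dual-emission fluorescence reading.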

[3] = qHTS assay to identify small molecule agonists of the NFkB signaling pathway - cell viability counter screen (AID 1159515; calls by dose curve; note: series mostly up to about 61 µM; nearly all actives have a fitted effect of over 55% in size)
How it was run: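 Using the same wells as the NFkB reporter read, ME-180 NFkB-bla cells given compounds for 5 hr were assessed for viability via CellTiter-Glo, with luminescence taken after a 30 min room-temperature incubation.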

[4] = qHTS assay to identify small molecule agonists of the endoplasmic reticulum stress response signaling pathway (AID 1159516; active = well fitted activation curve with a large enough effect in the signal ratio in the repeat runs, not every such curve was filed as active; the % refers to the signal ratio)
How it was run: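 An ESRE-bla HeLa cell assay: compounds were pin-transferred from DMSO onto overnight-plated cells and left 5 hr at 37 C. Substrate was then loaded for 2 hr at room temperature before reading fluorescence at 460 nm and 530 nm.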

[5] = qHTS assay to identify small molecule agonists of the endoplasmic reticulum stress response signaling pathway - cell viability counter screen (AID 1159517; calls by dose curve;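 note: HeLa cells carrying an ER stress response element beta-lactamase reporter; series mostly up to about 61 µM; nearly all actives have a fitted effect of over 50% in size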)
How it was run: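 Counter-screen wells were identical to the reporter wells. Cells were plated at 1,500 per well and dosed for 5 hr, then read for luminescence 30 min after CellTiter-Glo addition.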

[6] = qHTS assay to identify small molecule antagonists of the retinoid-related orphan receptor gamma (ROR-gamma) signaling pathway - cell viability counter screen (AID 1159520); note: nearly all actives have a fitted effect of over 50% in size
How it was run: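 Tet-on ROR gamma CHO cells were given compounds for 2 hr, then doxycycline hyclate at 1 uM final, and incubated 16 hr at 37 C. Viability was measured as ATP content by CellTiter-Glo luminescence.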

[7] = biological target: Nuclear receptor ROR-gamma (Homo sapiens) (UniProt P51449); experiment: qHTS assay to identify small molecule antagonists of the retinoid-related orphan receptor gamma (ROR-gamma) signaling pathway (AID 1159521;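 note: CHO cells with doxycycline inducible ROR-gamma driving an RORE luciferase reporter; top concentration of the series differs between compounds; nearly all actives have a fitted effect of over 50% in size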)
How it was run: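 Screening format: cell-based luciferase reporter in CHO cells with doxycycline-inducible RORγ. Compound pre-exposure lasts 2 h, doxycycline is 1 uM final, induction runs 16 h at 37 C, and ONE-Glo luminescence is read.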

[8] = qHTS assay to identify small molecule agonists of the AP-1 signaling pathway (AID 1159526; calls by dose curve)
[9] = qHTS assay to identify small molecule agonists of the RXR signaling pathway - cell viability counter screen (AID 1159529)
How it was run: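 Viability read-out for the RXR-alpha agonist qHTS: luminescent CellTiter-Glo signal after 30 min at RT. HEK 293T bla reporter cells, 2% charcoal-stripped FBS, 16 hr compound incubation; tetraoctyl ammonium bromide as cytotoxic control.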

[10] = qHTS assay to identify small molecule antagonists of the retinoid acid receptor (RAR) signaling pathway - cell viability counter screen (AID 1159551); note: nearly all actives have a fitted effect of over 35% in size
How it was run: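 Retinol-stimulated (1 uM final) C3RL4 cells, compound 6 h, 37 C; readout CellTiter-Glo luminescence (ATP) after 30 min RT incubation.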

[11] = qHTS assay to identify small molecule antagonists of the retinoic acid receptor (RAR) signaling pathway (AID 1159552; note: nearly all actives have a fitted effect of over 50% in size; note: potency is the fitted concentration of half-maximal effect)
How it was run: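 Using a RARE-driven luciferase construct in C3RL4 cells, retinol at 1 uM final provided the agonist stimulus while compounds were co-applied. After 6 hours at 37 C, luminescence was recorded to flag inhibitors of retinol signaling.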

[12] = qHTS assay to identify small molecule agonists of the retinoic acid receptor (RAR) signaling pathway (AID 1159553)
How it was run: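 Reporter readout comes from luciferase under RARE control in C3RL4 cells; compound exposure lasts 6 hr at 37 C in 5% CO2, and luminescence is recorded following a 30 min room-temperature incubation with reagent.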

[13] = qHTS assay to identify small molecule agonists of the AP-1 signaling pathway - cell viability counter screen (AID 1159525; calls by dose curve; note: nearly all actives have a fitted effect of over 55% in size)
How it was run: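 AP-1-bla ME-180 cells in Opti-MEM with 0.5% dialyzed FBS, compound exposure 5 h at 37 C in 15-point titration. Viability read in the same wells as ATP content by CellTiter-Glo luminescence, normalised to tetra-n-octylammonium bromide and DMSO controls.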

[14] = qHTS assay to identify small molecule antagonists of the estrogen related receptor (ERR) signaling pathway (AID 1224819)
How it was run: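 Luminescence readout (One-Glo, 30 min, RT) of ERR cell line after 18 h compound exposure at 37 C; cells seeded 2,000/well, pre-incubated 6 h, compounds pinned from DMSO stocks.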

[15] = qHTS assay to identify small molecule agonists of the estrogen related receptor (ERR) signaling pathway (AID 1224820); note: potency is the fitted concentration of half-maximal effect
How it was run: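 Quantitative HTS of the LOPAC library used NTP ERR reporter cells treated 18 h at 37 C. Signal is luminescence after One-Glo addition and a 30 min room-temperature incubation.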

[16] = qHTS assay to identify small molecule antagonists of the estrogen related receptor signaling pathway with the pleiotropic PPARgamma coactivator (PGC) cell viability counter screen (AID 1224822;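 note: series mostly up to about 46 µM; viability read after 17.5 h compound exposure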)
How it was run: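 PGC/ERR cells were plated at 2,000 per well and allowed 6 h to settle before compound addition. Following 17.5 h at 37 C, CellTiter-Fluor reagent was added and fluorescence was read 30 min later.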

[17] = qHTS assay to identify small molecule agonists of the estrogen related receptor signaling pathway with the pleiotropic PPARgamma coactivator (PGC) (AID 1224823); note: potency is the fitted concentration of half-maximal effect
How it was run: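 Cell-based luciferase assay in the NTP-supplied PGC/ERR line, 2,000 cells/well; 18 h compound exposure at 37 C, luminescence after One-Glo.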

[18] = biological target: Retinoic acid receptor RXR-alpha (Homo sapiens) (UniProt P19793); experiment: qHTS assay to identify small molecule agonists of the RXR signaling pathway (AID 1159527; calls by dose curve; note: nearly all actives have a fitted effect of over 35% in size; note: potency is the fitted concentration of half-maximal effect)
Retinoic acid receptor RXR-alpha (Homo sapiens), sequence (P19793 whole entry, looked up): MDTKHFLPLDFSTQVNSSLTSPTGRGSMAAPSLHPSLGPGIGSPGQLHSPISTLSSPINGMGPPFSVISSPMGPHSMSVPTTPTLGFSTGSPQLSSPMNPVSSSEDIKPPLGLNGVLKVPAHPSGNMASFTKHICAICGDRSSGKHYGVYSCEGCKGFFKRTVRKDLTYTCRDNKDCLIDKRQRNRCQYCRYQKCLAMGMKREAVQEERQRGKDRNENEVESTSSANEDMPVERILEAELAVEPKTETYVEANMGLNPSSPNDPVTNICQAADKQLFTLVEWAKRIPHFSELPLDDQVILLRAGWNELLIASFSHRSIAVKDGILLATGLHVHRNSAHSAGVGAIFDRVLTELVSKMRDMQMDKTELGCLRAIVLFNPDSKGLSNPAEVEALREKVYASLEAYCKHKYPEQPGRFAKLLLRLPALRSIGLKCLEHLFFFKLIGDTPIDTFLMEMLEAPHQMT
How it was run: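 Fluorescence ratio readout (460 vs 530 nm) from GeneBLAzer RXR-alpha HEK 293T cells after 16 hr compound treatment; cells seeded 5 hr beforehand in low-serum, charcoal-stripped medium.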

Measured: Potency

Nc1ccc(S(=O)(=O)c2ccc(N)cc2)cc1
not listed: [13] | [14] | [15] | [16] | [17] | [18]
inactive: all other assays above

OC(Cn1cncn1)(Cn1cncn1)c1ccc(F)cc1F
inactive: [1] | [2] | [3] | [4] | [5] | [6] | [7] | [8] | [9] | [10]

Oc1ccc(/C=C/c2cc(O)cc(O)c2)cc1
active: [11] 49 µM and 43.3 µM | [15] 3.62 µM | [17] 11.4 µM
not listed: [12] | [18]
inactive: all other assays above

Nc1ccc(S(=O)(=O)Nc2nccs2)cc1
19.6 µM (active) and inactive: [18]
not listed: [7] | [14] | [15] | [16] | [17]
inactive: all other assays above

O=C(O)CS
inactive: [1] | [2] | [3] | [4] | [5] | [6] | [8] | [18] | [9] | [10]
